Pf apPOL block: Pf-apPOL DNA polymerase inhibition. Recombinant Pf-apPOL, molecular beacon fluorescence, 1.5 h. inhibition, % at 10 µM. 210,000 tested, 0.25% active
mHTT CaM bind: disrupts binding of mutant huntingtin to calmodulin; P42858; AlphaScreen His-mHTT/GST-CaM binding, luminescence; inhibition, % at 15 µM; 190,000 tested, 3.6% active; AID 1671202;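 note: 0% = both proteins with DMSO and 100% = one protein alone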
Target sequence (P42858 whole entry, looked up, stated change not applied): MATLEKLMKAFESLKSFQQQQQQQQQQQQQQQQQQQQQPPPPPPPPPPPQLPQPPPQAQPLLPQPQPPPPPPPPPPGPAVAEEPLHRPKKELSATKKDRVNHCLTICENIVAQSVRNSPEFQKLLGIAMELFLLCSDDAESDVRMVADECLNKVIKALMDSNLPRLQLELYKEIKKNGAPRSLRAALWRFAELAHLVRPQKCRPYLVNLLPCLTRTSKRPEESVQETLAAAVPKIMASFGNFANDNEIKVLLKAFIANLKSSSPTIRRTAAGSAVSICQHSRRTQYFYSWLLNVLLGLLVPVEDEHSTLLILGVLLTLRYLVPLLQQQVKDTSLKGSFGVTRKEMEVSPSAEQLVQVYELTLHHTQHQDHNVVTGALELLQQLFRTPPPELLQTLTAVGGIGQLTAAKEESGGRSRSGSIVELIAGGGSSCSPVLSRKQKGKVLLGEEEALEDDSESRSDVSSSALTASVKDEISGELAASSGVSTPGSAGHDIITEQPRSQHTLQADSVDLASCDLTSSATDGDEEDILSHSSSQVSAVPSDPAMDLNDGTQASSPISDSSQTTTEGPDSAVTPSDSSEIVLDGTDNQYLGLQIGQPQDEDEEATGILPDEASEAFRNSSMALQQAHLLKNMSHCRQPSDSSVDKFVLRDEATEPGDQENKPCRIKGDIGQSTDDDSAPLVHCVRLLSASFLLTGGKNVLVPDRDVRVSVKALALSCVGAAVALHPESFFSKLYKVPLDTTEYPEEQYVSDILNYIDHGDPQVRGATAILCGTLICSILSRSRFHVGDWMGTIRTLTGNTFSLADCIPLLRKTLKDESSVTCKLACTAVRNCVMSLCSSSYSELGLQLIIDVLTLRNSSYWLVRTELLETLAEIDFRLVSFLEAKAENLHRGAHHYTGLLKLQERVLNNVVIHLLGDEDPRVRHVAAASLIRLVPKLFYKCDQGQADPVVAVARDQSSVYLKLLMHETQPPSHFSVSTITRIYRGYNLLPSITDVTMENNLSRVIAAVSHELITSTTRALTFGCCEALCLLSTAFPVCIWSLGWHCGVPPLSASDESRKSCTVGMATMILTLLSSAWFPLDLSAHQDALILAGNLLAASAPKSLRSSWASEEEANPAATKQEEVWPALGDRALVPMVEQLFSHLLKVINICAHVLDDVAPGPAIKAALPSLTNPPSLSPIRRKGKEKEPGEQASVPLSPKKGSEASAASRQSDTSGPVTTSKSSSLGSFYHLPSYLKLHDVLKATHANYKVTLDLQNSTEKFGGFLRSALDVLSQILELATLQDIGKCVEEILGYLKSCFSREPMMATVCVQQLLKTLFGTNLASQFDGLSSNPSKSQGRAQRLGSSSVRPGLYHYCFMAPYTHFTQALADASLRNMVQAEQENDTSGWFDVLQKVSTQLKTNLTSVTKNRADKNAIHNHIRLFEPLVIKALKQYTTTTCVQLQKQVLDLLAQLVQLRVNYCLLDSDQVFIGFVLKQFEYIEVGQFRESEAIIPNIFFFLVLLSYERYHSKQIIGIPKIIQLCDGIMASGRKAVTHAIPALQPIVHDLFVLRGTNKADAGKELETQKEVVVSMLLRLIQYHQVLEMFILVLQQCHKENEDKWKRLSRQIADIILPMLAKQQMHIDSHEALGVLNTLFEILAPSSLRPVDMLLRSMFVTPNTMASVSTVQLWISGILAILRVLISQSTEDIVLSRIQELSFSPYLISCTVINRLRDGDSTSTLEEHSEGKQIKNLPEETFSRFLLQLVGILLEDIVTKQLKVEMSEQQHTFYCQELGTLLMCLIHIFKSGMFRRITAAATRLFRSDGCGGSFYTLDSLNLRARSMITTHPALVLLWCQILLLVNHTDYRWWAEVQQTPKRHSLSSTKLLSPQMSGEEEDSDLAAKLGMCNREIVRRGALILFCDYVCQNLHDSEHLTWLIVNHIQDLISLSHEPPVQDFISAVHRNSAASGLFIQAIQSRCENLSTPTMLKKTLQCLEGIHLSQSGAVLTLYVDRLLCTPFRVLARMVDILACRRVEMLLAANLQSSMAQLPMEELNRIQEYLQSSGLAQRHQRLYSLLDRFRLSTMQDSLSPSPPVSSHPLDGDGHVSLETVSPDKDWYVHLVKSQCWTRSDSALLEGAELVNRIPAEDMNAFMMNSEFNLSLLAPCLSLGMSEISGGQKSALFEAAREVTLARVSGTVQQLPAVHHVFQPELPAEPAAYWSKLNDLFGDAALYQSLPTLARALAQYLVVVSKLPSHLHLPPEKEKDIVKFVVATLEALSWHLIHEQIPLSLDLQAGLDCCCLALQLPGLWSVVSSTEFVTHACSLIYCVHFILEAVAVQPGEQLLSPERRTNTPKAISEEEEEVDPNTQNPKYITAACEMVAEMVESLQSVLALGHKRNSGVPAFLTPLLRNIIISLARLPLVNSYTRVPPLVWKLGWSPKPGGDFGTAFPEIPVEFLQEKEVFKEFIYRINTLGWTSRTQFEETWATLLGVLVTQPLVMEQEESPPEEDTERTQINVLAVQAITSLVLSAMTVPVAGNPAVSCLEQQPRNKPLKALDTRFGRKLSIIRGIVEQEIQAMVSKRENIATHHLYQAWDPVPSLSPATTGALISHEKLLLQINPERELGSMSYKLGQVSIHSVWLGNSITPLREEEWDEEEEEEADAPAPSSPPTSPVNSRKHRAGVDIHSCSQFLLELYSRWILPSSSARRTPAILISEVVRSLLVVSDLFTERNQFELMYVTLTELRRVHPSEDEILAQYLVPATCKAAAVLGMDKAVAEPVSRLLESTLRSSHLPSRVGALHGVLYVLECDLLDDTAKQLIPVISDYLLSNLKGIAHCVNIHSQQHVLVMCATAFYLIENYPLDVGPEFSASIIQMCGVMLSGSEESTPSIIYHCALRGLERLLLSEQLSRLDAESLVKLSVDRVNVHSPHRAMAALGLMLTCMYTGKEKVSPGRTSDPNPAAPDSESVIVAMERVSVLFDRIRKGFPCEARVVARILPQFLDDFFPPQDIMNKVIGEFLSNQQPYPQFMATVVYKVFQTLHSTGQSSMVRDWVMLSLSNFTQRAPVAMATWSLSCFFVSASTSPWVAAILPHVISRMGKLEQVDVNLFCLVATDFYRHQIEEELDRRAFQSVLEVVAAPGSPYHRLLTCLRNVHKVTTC
The depositor's hits bear a star; · = no result shown. Many of the other results were omitted from the sample, so hits are more common in it than they were. Cut-off read from the data, not from the text of the source: active = inhibition above about 50%; inactive = the rest.

SMILES	Pf apPOL block	mHTT CaM bind
CN1CCN(Cc2ccc[nH]2)CC1	-6.1	29.6
COc1ccccc1N1CCN(C(=O)C(O)(c2ccccc2)c2ccccc2)CC1	-13.1	82.0*
Brc1cccc(C2C=C(c3cccnc3)Nc3nnnn32)c1 (stereo not given)	-0.9	4.0
Cc1[nH]c2ccccc2c1CCCNC1CCCCC1	-4.8	10.0
CCN1CCC(NC(C)COC)CC1 (stereo not given)	3.3	4.9
COc1cccc(N2CCN(Cc3ccccc3F)CC2)c1	-3.6	40.9
C1=CC2CC1CC2CN1CCCCC1c1cccnc1 (stereo not given)	-0.4	8.0
COc1ccc2c(c1)C1(CCN(C(=O)c3cccs3)C1)C(=O)N2 (stereo not given)	-2.6	3.1
CC(C)(C)OCC(O)CNC1CCCC1 (stereo not given)	-5.2	-2.0
Cc1ccc(C)c(N2CCN(Cc3ccccc3C)CC2)c1	1.2	-36.3
Cc1cccc(NC(c2ccc(N(C)C)cc2)c2ccc3ccc(C)nc3c2O)n1 (stereo not given)	-3.6	100.0*
CC(=O)N1CC(=O)Nc2ccc(Br)cc2C1c1ccccc1Cl (stereo not given)	-2.6	16.0
CCN(CC)C(=O)c1ccc2c(c1)C1C=CCC1C(C(=O)O)N2 (stereo not given)	1.8	75.8*
COc1ccc(/C=C/[N+](=O)[O-])cc1	3.6	26.4
O=C1CNC(c2ccccc2Cl)c2cc(Br)ccc2N1 (stereo not given)	-0.6	61.0*
COc1ccc(Br)cc1C=C(C)[N+](=O)[O-]	3.9	·
CC1Oc2ccccc2C=C1C=C1Oc2cc(OC(=O)N(C)C)ccc2C1=O (stereo not given)	-20.7	-3.9
COc1ccc(/C=C/[N+](=O)[O-])cc1Br	-1.7	67.4*
Cc1ccc2cccc(OC(=O)N(C)c3ccccc3)c2n1	1.5	-6.7
Cc1cc(N=C=S)nn1C	·	-2.9
CC1(C)Cc2cccc(OCC(=O)N3CCN(CCn4cccn4)CC3)c2O1	-4.0	-11.2
O=c1c2ccccc2nc(/C=C/c2ccc(Cl)cc2)n1-c1ccccc1	-17.8	-0.3
COc1cccc(CN2CCN(c3ccc(F)cc3)CC2)c1OC	57.9*	6.1
O=[N+]([O-])c1ccccc1CN1CCN(c2ccccc2)CC1	-4.8	7.5
COc1ccc(OC)c(-n2c(O)c(C=C3C=Nc4ccccc43)c(=O)[nH]c2=O)c1	-2.5	34.0
SMILES	Pf apPOL block	mHTT CaM bind
O=C(CN1C(=O)CN=C(c2ccccc2)c2cc(Cl)ccc21)Nc1ccccc1C(F)(F)F	-5.5	26.0
CCN(CC)C(=O)c1ccc(NC(=O)c2ncn[nH]2)cc1	0.9	20.6
Cc1cccc(N2CCN(Cc3ccc(N(C)C)cc3)CC2)c1C	-14.3	66.6*
COc1cc2c(cc1OC)-c1c(OC)c(OC)c([N+](=O)[O-])c3c1C(C2)N(C)CC3 (stereo not given)	·	56.6*
Brc1ccc2c(c1)C1C=CCC1C(c1cccnc1)N2 (stereo not given)	-4.2	85.0*
CC(C)C(=O)NC(Oc1ccccc1)C(Cl)(Cl)Cl (stereo not given)	-4.5	-16.0
COc1cc(OC)c(OC)cc1C=C1Oc2cc(OC(=O)N(C)C)ccc2C1=O	-7.2	-11.0
CCOc1ccc(C=C2Oc3cc(OC(=O)N(C)C)ccc3C2=O)cc1	7.9	-4.5
Cc1cccc(NC(=O)CN2C(=O)CN=C(c3ccccc3)c3cc(Cl)ccc32)c1C	-19.5	54.0*
CC1(C)C(C(=O)Nc2nc(-c3ccc(F)cc3F)cs2)C1(C)C	-4.1	-6.0
CCCCCC(=O)NC(Oc1ccccc1)C(Cl)(Cl)Cl (stereo not given)	-4.3	81.0*
Cc1[nH]c2ccccc2c1CCN	1.2	100.3*
CCN(CC)C(=O)c1ccc2c(c1)C1C=CCC1C(c1ccc([N+](=O)[O-])cc1)N2 (stereo not given)	-1.8	70.3*
O=c1oc2cc([N+](=O)[O-])c(O)c([N+](=O)[O-])c2s1	-3.7	68.0*
CN(C)c1ccc(/C=C/[N+](=O)[O-])cc1Br	3.3	21.4
O=c1[nH]c(O)c(C=C2C=Nc3ccc(OCc4ccccc4)cc32)c(=O)[nH]1	-2.7	76.0*
Cc1ccccc1N1CCN(Cc2ccc(F)cc2)CC1	-3.2	-15.8
COc1ccc2c(c1)C1(CCN(C(=O)c3ccc(OC)c(OC)c3)C1)C(=O)N2 (stereo not given)	-6.4	7.1
CCOc1ccc(C2C3C(=NN2C(C)=O)C2CCN3CC2)cc1 (stereo not given)	3.4	-4.6
COc1ccccc1C1N(c2cc(C)on2)C(=O)C2CCCN21 (stereo not given)	-3.1	6.6
COc1ccc(NC(=O)CN2C(=O)CN=C(c3ccccc3)c3cc(Cl)ccc32)cc1OC	-18.5	76.0*
O=C(CN1C(=O)CN=C(c2ccccc2)c2ccccc21)Nc1cccc(Cl)c1	-0.8	27.0
COc1ccccc1N1CCN(Cc2ccc(O)cc2)CC1	-2.8	-3.4
O=C(c1nccs1)C1CCCN1 (stereo not given)	·	97.9*
Brc1cccc(C2CC(c3cccnc3)Nc3nnnn32)c1 (stereo not given)	8.7	-3.0
SMILES	Pf apPOL block	mHTT CaM bind
O=[N+]([O-])c1ccc2nc(N3CCNCC3)sc2c1	0.8	10.0
Fc1ccccc1C1NCCC2NC=NC21 (stereo not given)	·	-2.2
CN(Cc1ccccc1)C(=C(Cl)Cl)/C(=C1\NCCN1Cc1ccc(Cl)nc1)[N+](=O)[O-]	-5.3	65.0*
COc1cc2c(cc1OC)C1c3cc([N+](=O)[O-])ccc3Oc3cc(C#N)c(C#N)cc3N1CC2 (stereo not given)	-2.4	13.0
COc1ccc(/C=C/[N+](=O)[O-])cc1I	1.4	71.9*
COc1cc(CNCCc2cccc(Cl)c2)c([N+](=O)[O-])cc1OC	-0.6	57.3*
CN1CCN(Cc2ccc(Cl)nc2)/C1=C(/C(Cl)=C(Cl)Cl)[N+](=O)[O-]	-4.7	7.0
O=C1NC(=S)NC(=O)C1=Cc1ccco1	91.1*	·
CN1CCN(Cc2ccco2)CC1	78.3*	0.1
O=C1NC(=S)NC(=O)C1=Cc1c(Cl)cccc1Cl	32.2	·
COc1ccc(CC(C)NCC2CCCO2)cc1OC (stereo not given)	-1.6	-2.1
Cc1cccc(C)c1-n1nnnc1C1(N(C)O)CCCCC1	-3.6	-5.0
COc1cccc(CN2CCN(c3ccc(Cl)cc3)CC2)c1OC	-12.4	1.7
Cc1cccc(N2CCN(Cc3ccccc3)CC2)c1C	-6.1	-14.7

Screening data as filed in PubChem BioAssay.
